Test results reported in PubChem BioAssay AID1159580 (chemical genetic matrix, 2015).
About 2,000 (36%) of roughly 5,500 compounds were called active. Roughly 18% stayed inconclusive and do not appear here. Rule as the data show it: active = normalized growth mostly below about 0.91 (no sharp cut-off); inconclusive = no clear call, values can overlap the other calls; inactive = mostly above about 0.92. The list shows a part of the results.

Assay: chemical genetic growth profiling, strain panel (AID 1159580);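 also: tested at 20 µM; growth read once vehicle control cultures reached saturation at 30 °C; 1 = growth at the plate median or of vehicle wells; lower values mean less growth of the strain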
Conditions: S. cerevisiae deletion strains, growth OD

Measured: normalized growth

C[C@]12CCC3C(CC[C@H]4C[C@H](OS(=O)(=O)O)CC[C@]34C)C1CCC2=O (some centres not stated)
inactive: locus YAL021C, strain ccr4, hits give low values 1.02 | locus YAL026C, strain drs2, hits give low values 1.05 | locus YAL030W, strain snc1, hits give low values 1.05 | locus YBL061C, strain skt5, hits give low values 1.05 | locus YBR009C, strain hhf1, hits give low values 1.06 | locus YBR023C, strain chs3, hits give low values 1.05 | locus YBR171W, strain sec66, hits give low values 1.08 | locus YBR231C, strain swc5, hits give low values 1.06 | locus YBR279W, strain paf1, hits give low values 1.03 | locus YCL011C, strain gbp2, hits give low values 1.05 | locus YCL016C, strain dcc1, hits give low values 1.04 | locus YCL061C, strain MRC1, hits give low values 1.05 | locus YCL069W, strain vba3, hits give low values 1.04 | locus YCR088W, strain abp1, hits give low values 1.04 | locus YDL005C, strain med2, hits give low values 1.06 | locus YDL040C, strain nat1, hits give low values 1.04 | locus YDR001C, strain nth1, hits give low values 1.04 | locus YDR069C, strain doa4, hits give low values 1.05 | locus YDR137W, strain rgp1, hits give low values 1.05 | locus YDR159W, strain sac3, hits give low values 1.08 | locus YDR195W, strain ref2 1.06 | locus YDR297W, strain sur2, hits give low values 1.05 | locus YDR334W, strain swr1, hits give low values 1.05 | locus YDR335W, strain msn5, hits give low values 1.04 | locus YDR392W, strain spt3, hits give low values 1.07 | locus YEL003W, strain gim4, hits give low values 1.03 | locus YEL037C, strain rad23, hits give low values 1.04 | locus YEL061C, strain CIN8 (second series), hits give low values 1.05 | locus YER015W, strain faa2, hits give low values 1.05 | locus YER016W, strain bim1, hits give low values 1.04 | locus YER111C, strain swi4, hits give low values 1.06 | locus YER155C, strain BEM2 (second series), hits give low values 1.06 | locus YFR010W, strain ubp6, hits give low values 1.05 | locus YGL167C, strain pmr1, hits give low values 1.06 | locus YGL173C, strain kem1, hits give low values 1.04 | locus YGL227W, strain vid30, hits give low values 1.05 | locus YGL240W, strain doc1, hits give low values 1.04 | locus YGL253W, strain hxk2, hits give low values 1.04 | locus YHR013C, strain ard1, hits give low values 1.12 | locus YHR027C, strain rpn1, hits give low values 1.05 | locus YHR142W, strain chs7, hits give low values 1.05 | locus YJL092W, strain hpr5, hits give low values 1.05 | locus YJL095W, strain BCK1 (second series), hits give low values 1.04 | locus YJL115W, strain asf1, hits give low values 1.06 | locus YJL129C, strain trk1, hits give low values 1.11 | locus YJL154C, strain vps35, hits give low values 1.04 | locus YJL164C, strain tpk1, hits give low values 1.05 | locus YJL166W, strain qcr8, hits give low values 1.05 | locus YJL187C, strain SWE1, hits give low values 1.05 | locus YKL160W, strain elf1, hits give low values 1.03 | locus YKR026C, strain gcn3, hits give low values 1.06 | locus YKR091W, strain srl3, hits give low values 1.04 | locus YLL001W, strain dnm1, hits give low values 1.05 | locus YLL026W, hits give low values 1.05 | locus YLL041C, strain sdh2, hits give low values 1.05 | locus YLR027C, strain aat2, hits give low values 1.05 | locus YLR221C, strain rsa3, hits give low values 1.05 | locus YLR258W, strain gsy2, hits give low values 1.06 | locus YLR262C, strain YPT6 (second series), hits give low values 1.04 | locus YLR320W, strain mms22, hits give low values 1.06 | locus YLR342W, strain FKS1, hits give low values 1.06 | locus YLR357W, strain rsc2, hits give low values 1.06 | locus YLR370C, strain arc18, hits give low values 1.05 | locus YLR384C, strain iki3, hits give low values 1.05 | locus YML120C, strain ndi1, hits give low values 1.05 | locus YMR058W, strain fet3, hits give low values 1.04 | locus YMR125W, strain sto1, hits give low values 1.05 | locus YMR129W, hits give low values 1.05 | locus YMR205C, strain PFK2, hits give low values 1.07 | locus YMR231W, strain pep5, hits give low values 1.03 | locus YNL071W, strain lat1, hits give low values 1.05 | locus YNL209W, strain ssb2, hits give low values 1.04 | locus YNL248C, strain rpa49, hits give low values 1.04 | locus YNL322C, strain KRE1 (second series), hits give low values 1.04 | locus YNR049C, strain mso1, hits give low values 1.05 | locus YOR001W, strain rrp6, hits give low values 1.04 | locus YOR070C, strain gyp1, hits give low values 1.06 | locus YOR080W, strain dia2, hits give low values 1.07 | locus YOR083W, strain WHI5, hits give low values 1.04 | locus YOR106W, strain vam3, hits give low values 1.03 | locus YOR270C, strain vph1, hits give low values 1.1 | locus YOR290C, strain snf2, hits give low values 1.04 | locus YPL051W, strain arl3, hits give low values 1.05 | locus YPL078C, strain atp4, hits give low values 1.03 | locus YPL106C, strain sse1, hits give low values 1.1 | locus YPL240C, strain hsp82, hits give low values 1.04
active: locus YOR265W, strain rbl2, hits give low values 1.08 [resistant]
